Where “and” joins values, the source holds several entries; their conditions need not be identical. Equal entries are not always repeated. Results filed as inconclusive are left out. Calls of active or inactive are those of the source. Rule for the calls, unless noted: active = hit-call score of the fitted dose curve at least 0.9, where 1 is the maximum; inconclusive = response in the unintended direction; inactive = score below 0.9.
Columns and labels:
[1] = read-out: Cytochrome P450 (CYP24A1_1), CYP24A1 (gene 1591); assay: LTEA_HepaRG_CYP24A1_1: Life Technologies and Expression Analysis (LTEA) Assay for Cytochrome P450 (CYP24A1_1) using HepaRG (AID 2283671; active = hit-call score of the fitted dose curve at least 0.9, where 1 is the maximum; inactive = score below 0.9); conditions: mRNA level, 48 h; actives raise or lower the signal
Procedure, shortened: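 Cultures of human HepaRG were treated in duplicate for 48 h (0.5% DMSO vehicle, highest dose 100 uM). CYP24A1 mRNA by qRT-PCR, normalized to ACTB, GAPDH, POLR2A.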

[2] = read-out: glucuronosyltransferase (UGT1A1), UGT1A1 (gene 54658); assay: CLD_UGT1A1_6hr: CellzDirect (CLD) Gene Expression Assay for glucuronosyltransferase (UGT1A1) at 6 hours (AID 2283672)
Procedure, shortened: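 UGT1A1 mRNA induction, read by quantitative nuclease protection assay, 6 h after dosing primary human hepatocytes (two donors, 0.2% DMSO vehicle). Gain of signal fitted relative to vehicle.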

[3] = read-out: xenobiotic metabolism (CYP1A1), CYP1A1 (gene 1543); assay: CLD_CYP1A1_24hr: CellzDirect (CLD) Gene Expression Assay for xenobiotic metabolism (CYP1A1) at 24 hours (AID 2283673);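 note: CYP1A1 mRNA level by quantitative nuclease protection with chemiluminescence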
Procedure, shortened: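 Transcript levels were read at 24 h by qNPA chemiluminescence in human liver primary cells. Cells got daily fresh dosing at multiple concentrations (vehicle 0.2% DMSO). Induction fitted upward against DMSO; phase-contrast cytotoxicity annotated.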

[4] = read-out: ABC Transporter (ABCB11), ABCB11 (gene 8647); assay: CLD_ABCB11_6hr: CellzDirect (CLD) Gene Expression Assay for ABC Transporter (ABCB11) at 6 hours (AID 2283675);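 note: hits raise ABCB11 mRNA level so AC50 marks induction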
Procedure, shortened: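 Read-out was ABCB11 mRNA gain of signal by quantitative nuclease protection assay, relative to 0.2% DMSO vehicle, 6 h post-dose. Cells were primary human hepatocytes from two donors, treated across multiple concentrations; phase-contrast cytotoxicity noted yes/no.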

[5] = CLD_ACTIN_6hr: CellzDirect (CLD) Gene Expression Assay for Baseline Control (Actin) at 6 hours (AID 2283676);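 note: active means increased actin mRNA relative to DMSO vehicle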
Procedure, shortened: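 Baseline actin transcript level measured by qNPA (S1 nuclease protection, chemiluminescence) in human hepatocyte cultures 6 h after chemical exposure; 0.2% DMSO vehicle as reference, cytotoxicity noted from morphology.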

[6] = read-out: Cytochrome P450 2C19 (Homo sapiens) (UniProt P33261); assay: CLD_CYP2C19_6hr: CellzDirect (CLD) Gene Expression Assay for xenobiotic metabolism (CYP2C19) at 6 hours (AID 2283678)
Procedure, shortened: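 CYP2C19 transcript induction was quantified by quantitative nuclease protection assay with chemiluminescent read-out, 6 h after dosing. Cells were primary human hepatocytes from two donor preparations, given fresh dosing solutions daily in 0.2% DMSO vehicle. Activity was relative to DMSO.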

[7] = read-out: Glyceraldehyde-3-phosphate dehydrogenase (Homo sapiens) (UniProt P04406); assay: CLD_GAPDH_6hr: CellzDirect (CLD) Gene Expression Assay for Baseline Control (Glyceraldehyde 3-phosphate dehydrogenase) at 6 hours (AID 2283681);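 note: active means increased signal relative to DMSO vehicle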
Procedure, shortened: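 GAPDH baseline-control readout from qNPA (S1 nuclease digestion, probe hybridization, chemiluminescence) in lysates of cultured human hepatocytes harvested 6 h post-dosing. Chemicals tested at multiple concentrations versus 0.2% DMSO vehicle; microscopy-based cytotoxicity flagged yes/no.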

[8] = read-out: ABC Transporter (ABCB11), ABCB11 (gene 8647); assay: CLD_ABCB11_24hr: CellzDirect (CLD) Gene Expression Assay for ABC Transporter (ABCB11) at 24 hours (AID 2283674; active = hit-call score of the fitted dose curve at least 0.9, where 1 is the maximum; inactive = score below 0.9)
Procedure, shortened: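 ABCB11 transcript was quantified by qNPA chemiluminescence in cultured human liver hepatocytes 24 hours after dosing. Fresh dosing solutions were applied on consecutive days, against a 0.2% DMSO vehicle. Cytotoxicity was noted by phase-contrast morphology.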

[9] = read-out: Cytochrome P450 2B6 (Homo sapiens) (UniProt P20813); assay: CLD_CYP2B6_6hr: CellzDirect (CLD) Gene Expression Assay for xenobiotic metabolism (CYP2B6) at 6 hours (AID 2283677);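 note: actives raise CYP2B6 transcript above DMSO baseline so AC50 marks an inducer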
Procedure, shortened: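 CYP2B6 transcript levels, read by chemiluminescent qNPA, were fitted for increase versus DMSO baseline; cultured human liver hepatocytes from two donor preparations were harvested 6 h after exposure to test chemicals at multiple concentrations.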

[10] = CCTE_Padilla_ZF_144hpf_TERATOSCORE: (Legacy) CCTE's 144 Hour Post-fertilization zebrafish Assay Teratoscore, Padilla Lab (AID 2283679; active = hit-call score of the fitted dose curve at least 0.9, where 1 is the maximum; inactive = score below 0.9;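 for AC50: zebrafish embryos with chorions exposed by immersion from 6-8 hpf to 5 dpf with daily renewal; teratogenicity score from eye scoring of death hatching and malformations at 144 hpf; higher score means more developmental defects relative to DMSO baseline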)
Procedure, shortened: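 Larvae scored by eye at 144 hpf for death, hatching and malformations after a day in clean Hanks'. Before that, daily-renewed exposure at 80 uM (0.4% DMSO, 26C) from roughly 6-8 hpf through 5 dpf, 4 embryos per chemical.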

Measured: AC50

Chain of Cytochrome P450 2C19 (Homo sapiens) (P33261 whole entry, looked up): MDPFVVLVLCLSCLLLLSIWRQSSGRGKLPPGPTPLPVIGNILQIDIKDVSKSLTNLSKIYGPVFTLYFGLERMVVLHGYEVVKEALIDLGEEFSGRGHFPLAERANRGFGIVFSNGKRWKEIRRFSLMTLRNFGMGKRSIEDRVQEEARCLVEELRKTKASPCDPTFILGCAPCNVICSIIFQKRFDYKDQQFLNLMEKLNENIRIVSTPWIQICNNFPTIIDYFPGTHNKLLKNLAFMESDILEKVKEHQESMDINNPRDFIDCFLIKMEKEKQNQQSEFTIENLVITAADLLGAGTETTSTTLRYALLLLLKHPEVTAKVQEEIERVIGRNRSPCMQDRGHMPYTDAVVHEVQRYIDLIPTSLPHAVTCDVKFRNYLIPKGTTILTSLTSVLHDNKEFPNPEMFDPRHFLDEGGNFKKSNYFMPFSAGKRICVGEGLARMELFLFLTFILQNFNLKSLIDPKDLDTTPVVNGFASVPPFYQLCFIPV
Chain of Glyceraldehyde-3-phosphate dehydrogenase (Homo sapiens) (P04406 whole entry, looked up): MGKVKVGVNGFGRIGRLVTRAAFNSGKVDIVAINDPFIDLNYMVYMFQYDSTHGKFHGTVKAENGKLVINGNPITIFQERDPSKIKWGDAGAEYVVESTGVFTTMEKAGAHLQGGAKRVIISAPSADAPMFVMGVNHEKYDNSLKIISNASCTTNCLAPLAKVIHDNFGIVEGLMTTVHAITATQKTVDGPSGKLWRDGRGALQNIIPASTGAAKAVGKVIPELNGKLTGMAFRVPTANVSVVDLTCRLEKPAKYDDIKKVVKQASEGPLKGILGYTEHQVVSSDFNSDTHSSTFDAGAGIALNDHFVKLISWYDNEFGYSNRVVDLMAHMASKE

CCCN(CCOc1c(Cl)cc(Cl)cc1Cl)C(=O)n1ccnc1
active: [3] 1.89 µM
inactive: [1] | [2] | [4] | [5] | [6] | [7]

ClC1C(Cl)C(Cl)C(Cl)C(Cl)C1Cl (stereo unspecified)
inactive: [1] | [2] | [5]

O=S1OCC2C(CO1)C1(Cl)C(Cl)=C(Cl)C2(Cl)C1(Cl)Cl (stereo unspecified)
inactive: [2] | [3] | [8] | [4] | [5] | [7]

CNC(=O)CSP(=S)(OC)OC
inactive: [2] | [3] | [4] | [5] | [6] | [7]
active: [9] 3.11 µM

CC1(C)C(C=C(Cl)Cl)C1C(=O)OC(C#N)c1ccc(F)c(Oc2ccccc2)c1 (stereo unspecified)
inactive: [1] | [2] | [3] | [4] | [6] | [7]

O=C1c2ccccc2C(=O)N1SC(Cl)(Cl)Cl
inactive: [1] | [3] | [8] | [4] | [6] | [7]

CCc1ccc(C(=O)NN(C(=O)c2cc(C)cc(C)c2)C(C)(C)C)cc1
active: [3] 9.97 µM | [4] 20 µM
inactive: [2] | [8] | [10]

COC(=O)c1ccccc1S(=O)(=O)NC(=O)N(C)c1nc(C)nc(OC)n1
inactive: [2] | [3] | [8] | [4] | [6] | [7]

CCOc1nc(NC)nc(NC(=O)NS(=O)(=O)c2ccccc2C(=O)OC)n1
active: [3] 7.53 µM
inactive: [2] | [8] | [7]

CNC(=O)/C=C(\C)OP(=O)(OC)OC
inactive: [2] | [3] | [8] | [4] | [10]

O=C(Nc1ccccc1)Nc1cnns1
active: [3] 2 µM
inactive: [2] | [4] | [5]

O=C(NC(=O)c1c(F)cccc1F)Nc1ccc(OC(F)(F)C(F)OC(F)(F)F)c(Cl)c1 (stereo unspecified)
inactive: [2] | [3] | [8] | [4] | [5] | [6]

CCCN(CCC)c1c([N+](=O)[O-])cc(C(F)(F)F)cc1[N+](=O)[O-]
inactive: [1] | [2] | [4] | [5]
active: [3] 8.5 µM | [10] 601 nM

CCOCN(C(=O)CCl)c1c(C)cccc1CC
inactive: [2] | [8] | [4] | [5] | [6] | [7]
active: [3] 1.99 µM

CCC(C)(NC(=O)c1cc(Cl)c(C)c(Cl)c1)C(=O)CCl (stereo unspecified)
inactive: [2] | [3] | [4] | [5]

CCS(=O)(=O)c1cccnc1S(=O)(=O)NC(=O)Nc1nc(OC)cc(OC)n1
inactive: [2] | [8] | [4] | [6] | [7]
active: [3] 1.9 µM

Clc1ccccc1-c1nnc(-c2ccccc2Cl)nn1
inactive: [2] | [8] | [4] | [5] | [6] | [7]
active: [3] 5.94 µM

N#Cc1c(Cl)c(Cl)c(Cl)c(C#N)c1Cl
inactive: [1] | [8] | [6]
active: [4] 20 µM

CN1CSC(=S)N(C)C1
active: [3] 3.9 µM | [10] 196 nM
inactive: [1] | [2] | [4] | [6] | [7]

COc1nn(CSP(=S)(OC)OC)c(=O)s1
active: [3] 4.39 µM | [10] 18200 nM
inactive: [2] | [8] | [6]

CCC(C)Nc1c([N+](=O)[O-])cc(C(C)(C)C)cc1[N+](=O)[O-] (stereo unspecified)
inactive: [1] | [2] | [3] | [4] | [6]

COP(=S)(OC)Oc1ccc([N+](=O)[O-])cc1
active: [3] 4.2 µM
inactive: [2] | [8]

O=[N+]([O-])/N=C1\NCCN1Cc1ccc(Cl)nc1
inactive: [2] | [3] | [8] | [4] | [9] | [6] | [10] | [7]

Cc1[nH]c(=O)n(C(C)(C)C)c(=O)c1Cl
inactive: [1] | [2] | [6]
active: [3] 7.51 µM

CCOC1Oc2ccc(OS(C)(=O)=O)cc2C1(C)C (stereo unspecified)
inactive: [1] | [2] | [3] | [5] | [10]

Cc1cc(C)nc(NC(=O)NS(=O)(=O)c2ccccc2C(=O)OC2COC2)n1
active: [3] 5.65 µM
inactive: [2] | [8] | [5] | [9] | [6] | [10] | [7]

CC(C)OC(=O)Nc1cccc(Cl)c1
inactive: [2] | [5]
active: [3] 5.63 µM

CNC(=O)Oc1cccc(N=CN(C)C)c1
inactive: [2] | [4] | [5] | [6] | [7]

COC(=O)c1ccccc1S(=O)(=O)NC(=O)Nc1nc(C)nc(OC)n1
inactive: [3] | [8] | [4] | [5] | [6] | [7]

CCN(CC)C(=O)SCc1ccc(Cl)cc1
inactive: [2] | [3] | [4] | [5] | [6]

Oc1ccc(Cl)cc1Cc1ccccc1
inactive: [2] | [5] | [6] | [7]

Oc1cc(Cl)ccc1Oc1ccc(Cl)cc1Cl
inactive: [3] | [4] | [7]

COP(=O)(OC)OC=C(Cl)Cl
inactive: [2] | [3] | [4] | [5] | [7]

COC(=O)c1ccccc1CS(=O)(=O)NC(=O)Nc1nc(OC)cc(OC)n1
active: [3] 32.4 µM
inactive: [2] | [4] | [5] | [6]

CCC(C)(C)C(=O)OC1=C(c2ccc(Cl)cc2Cl)C(=O)OC12CCCCC2
inactive: [2] | [3] | [4] | [5] | [6] | [7]

COc1cc(OC)nc(NC(=O)NS(=O)(=O)c2cc(NC=O)ccc2C(=O)N(C)C)n1
inactive: [3] | [5] | [7]

CC1(c2ccc(Oc3ccccc3)cc2)OC(=O)N(Nc2ccccc2)C1=O (stereo unspecified)
active: [3] 3.89 µM
inactive: [4] | [5] | [6]

COP(=S)(OC)Oc1ccc(SC)c(C)c1
inactive: [2]
active: [3] 20 µM | [9] 4.74 µM

CC(C)N(C(=O)COc1nnc(C(F)(F)F)s1)c1ccc(F)cc1
active: [10] 39200 nM
inactive: [2] | [3] | [7]

C[C@H]1[C@H](c2ccc(Cl)cc2)SC(=O)N1C(=O)NC1CCCCC1
active: [3] 3.97 µM
inactive: [2] | [4] | [5] | [10] | [7]

CNC(=O)Oc1ccccc1OC(C)C
active: [9] 3.21 µM
inactive: [2] | [3] | [5] | [6] | [10] | [7]

O=C(O)C(F)(F)C(F)(F)C(F)(F)C(F)(F)C(F)(F)C(F)(F)C(F)(F)F
inactive: [2] | [3] | [4] | [5] | [6] | [7]

CC(C)(C)C(O)/C(=C\c1ccc(Cl)cc1Cl)n1cncn1 (stereo unspecified)
active: [3] 6.46 µM | [9] 0.733 µM
inactive: [2] | [5] | [7]

N#CN
inactive: [2] | [8] | [4] | [5] | [7]

CC(C)(C)C(O)C(Oc1ccc(Cl)cc1)n1cncn1 (stereo unspecified)
inactive: [2] | [4] | [5] | [7]
active: [3] 2.22 µM

C#CCN1C(=O)COc2cc(F)c(N3C(=O)C4=C(CCCC4)C3=O)cc21
inactive: [8] | [5] | [6]

O=[N+]([O-])c1c(Cl)c(Cl)c(Cl)c(Cl)c1Cl
inactive: [2] | [4] | [7]
active: [3] 20 µM

OCCOc1ccccc1
inactive: [3] | [8] | [4] | [5] | [6] | [7]

O=S(=O)(O)C(F)(F)C(F)(F)C(F)(F)C(F)(F)C(F)(F)C(F)(F)C(F)(F)C(F)(F)F
active: [10] 23.8 µM and 45.6 µM and 7.44 µM
inactive: [2] | [3] | [4] | [5] | [6]

O=C(O)COc1ccc(Cl)cc1Cl
inactive: [2] | [3] | [5] | [6] | [7]

CC[C@H](C)[C@H]1O[C@]2(C=C[C@@H]1C)C[C@@H]1C[C@@H](C/C=C(\C)[C@@H](O[C@H]3C[C@H](OC)[C@@H](O[C@H]4C[C@H](OC)[C@@H](O)[C@H](C)O4)[C@H](C)O3)[C@@H](C)/C=C/C=C3\CO[C@@H]4[C@H](O)C(C)=C[C@@H](C(=O)O1)[C@]34O)O2 (tested in a mixture with another compound)
inactive: [5] | [7]
active: [3] 35.2 µM | [8] 0.467 µM | [4] 0.332 µM

[2H]C1([2H])[n+]2ccccc2-c2cccc[n+]2C1([2H])[2H]
inactive: [8] | [4] | [5] | [6] | [7]

O=C(O)CCCOc1ccc(Cl)cc1Cl
inactive: [2] | [5] | [7]
